# Data taken from PubChem BioAssay (Tox21).
# Unmarked numbers belong to inactive results. Inconclusive results are not listed. Where a call stands in place of a potency, no number is given. The source holds several records for some structures; these can differ, active in one and inactive in another. Calls of active or inactive are those of the source. Unless noted, the call rests on the fitted dose curve.
# Columns and labels:
# [1] = Nuclear factor erythroid 2-related factor 2/antioxidant responsive element (Nrf2/ARE) small molecule agonists: qHTS cell viability counter screen in human keratinocytes (AID 1919968; active means well fitted curve in the direction sought with a large enough effect in the repeat runs; an effect the other way counts as inactive or inconclusive; further: nearly all actives have a fitted effect of over 55% in size; further: potency means the concentration at half of the fitted maximal effect)
# How it was run: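 KeratinoSens HaCaT cells, 1,500/well, preincubated 5 h, then exposed to compounds in DMSO for 23 h at 37 C/5% CO2. Viability read as CellTiter-Fluor fluorescence after 1 h, in the same wells as the ARE-luciferase read.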
# [2] = biological target: Gonadotropin-releasing hormone receptor (Homo sapiens) (UniProt P30968); assay: Human gonadotropin-releasing hormone receptor (GnRHR) small molecule agonists, calcium flux assay in GnRHR-HEK293 cells (AID 1920063); further: nearly all actives have a fitted effect of over 35% in size
# How it was run: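 HEK293 cells stably expressing human GnRHR were dye-loaded for 1 h at 37 C. Compound was added in agonist mode and fluorescence (Ex/Em 480/540) recorded kinetically for 3 min. Fifteen concentrations, triplicates.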
# [3] = biological target: KiSS-1 receptor (Homo sapiens) (UniProt Q969F8); assay: Human kisspeptin (KISS1R) small molecule agonists, calcium flux assay in KISS1R-HEK293 cells (AID 1920064; active means well fitted curve in the direction sought with a large enough effect in the repeat runs; an effect the other way counts as inactive or inconclusive)
# How it was run: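 HEK293 cells stably expressing human KISS1R were loaded with calcium dye for 1 h at 37 C, then given compound; fluorescence (Ex/Em 480/540) was read kinetically for 3 min. Fifteen concentrations, triplicate.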
# [4] = G protein-coupled receptor (GPCR) small molecule agonists, calcium flux assay: HEK293 wild type cell line counter screen (AID 1920065)
# How it was run: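 Wild-type HEK293 cells plated 18 h, loaded with calcium dye 1 h at 37 C, then compounds added in agonist mode (ATP as positive control). Kinetic fluorescence Ex/Em 480/540 recorded 3 min at 1 sec intervals; 15 concentrations, triplicate.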
# [5] = p53 small molecule agonists, cell-based qHTS assay with rat liver microsomes (AID 1963578)
# How it was run: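 Compound in DMSO added to p53RE-bla cells 5 h post-plating; rat microsomes/NADPH 0.5 mg/mL final; 16 h, 37 C; LiveBLAzer 2 h RT.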
# [6] = p53 small molecule agonists, cell-based qHTS assay with human liver microsomes: qHTS cell viability counter screen (AID 1963579); further: nearly all actives have a fitted effect of over 45% in size; further: potency means the concentration at half of the fitted maximal effect
# How it was run: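 HLM-supplemented (0.5 mg/mL final) and NADPH-supplemented (0.5 mg/mL final) p53RE-bla cultures, 4,000 cells per well, were dosed with compounds in DMSO for 16 h at 37 C; luminescent ATP detection (CellTiter-Glo, 30 min, room temperature) quantified surviving cells.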
# [7] = p53 small molecule agonists, cell-based qHTS assay with rat liver microsomes: qHTS cell viability counter screen (AID 1963580); further: nearly all actives have a fitted effect of over 45% in size
# How it was run: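 Intracellular ATP, by CellTiter-Glo luminescence, defines viability. HCT-116 p53RE-bla cells, 4,000 per well, were compound-treated in the presence of rat liver microsomes and NADPH for 16 h at 37 C.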
# [8] = p53 small molecule agonists, cell-based qHTS assay: qHTS cell viability counter screen (AID 1963581); further: nearly all actives have a fitted effect of over 45% in size
# How it was run: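 p53RE-bla HCT-116 cells, compounds added 5 h after plating and incubated 16 h at 37 C. Cytotoxicity measured in the same wells as intracellular ATP by CellTiter-Glo luminescence after 30 min at room temperature.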
# [9] = p53 small molecule agonists, cell-based qHTS assay (AID 1963582; active means well fitted activation curve with a large enough effect in the signal ratio in the repeat runs, not every such curve was filed as active; the % refers to the signal ratio)
# How it was run: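 p53RE-bla reporter cells, compounds added in DMSO after 5 h plating, incubated 16 h at 37 C. Beta-lactamase read via 2 h room-temperature LiveBLAzer B/G FRET substrate, fluorescence intensity.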
# [10] = cAMP Responsive Elements (CRE) small molecule agonists, cell-based qHTS assay (AID 1963590)
# How it was run: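 CRE-bla HEK 293T cells, 2,000/well in DMEM with 10% dialyzed FBS and 25 mM HEPES, pre-incubated 18 h at 37 C, then exposed to compound 3 h at 37 C. Beta-lactamase reporter read with LiveBLAzer B/G FRET substrate after 2 h at room temperature.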
# [11] = cAMP Responsive Elements (CRE) small molecule antagonists, cell-based qHTS assay (AID 1963591; active means well fitted inhibition curve with a large enough effect in the signal ratio in the repeat runs, not every such curve was filed as active; the % refers to the signal ratio)
# How it was run: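 CRE-bla HEK293T cells plated 18 h, then given compound plus NKH477 at 0.25 uM final for 3 h at 37C. Beta-lactamase reporter read with LiveBLAzer B/G FRET substrate after 2 h at room temperature.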
# [12] = biological target: Beta-2 adrenergic receptor (Homo sapiens) (UniProt P07550); assay: Adrenergic beta2 receptor (ADRB2) small molecule antagonists, cell-based qHTS assay (AID 1963592); further: series mostly up to about 92 µM; nearly all actives have a fitted effect of over 50% in size
# How it was run: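 Cells (CHO, stable ADRB2 overexpression) incubated 18-20hr at 37C; compounds added from DMSO; agonist mix (1nM isoproterenol, 100uM IBMX, 25uM Ro-20-1724) added; 0.5hr RT; d2-cAMP and anti-cAMP-cryptate added; 1hr RT; 665/615 nm read.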
# [13] = biological target: D(2) dopamine receptor (Homo sapiens) (UniProt P14416); assay: Dopamine D2 receptor (DRD2) small molecule agonists, cell-based qHTS assay (AID 1963594); further: nearly all actives have a fitted effect of over 35% in size
# How it was run: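 cAMP accumulation in DRD2-HEK293 cells measured by HTRF after 1 h detection; compounds added 10 min before NKH477 (200nM […]) forskolin-analogue stimulation, 30 min at room temperature, with Ro20-1724 present at 0.1 mM final.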
# [14] = Nuclear factor erythroid 2-related factor 2/antioxidant responsive element (Nrf2/ARE) small molecule agonists: luciferase reporter gene qHTS assay in human keratinocytes (AID 1919969); further: nearly all actives have a fitted effect of over 35% in size
# [15] = p53 small molecule agonists, cell-based qHTS assay with human liver microsomes (AID 1963577);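 further: p53 response element beta-lactamase reporter cells with liver microsomes plus NADPH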
# How it was run: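 Reporter activation was measured by LiveBLAzer fluorescence intensity in p53RE-bla cells, which had been exposed to compounds for 16 h at 37 C alongside 0.5 mg/mL human liver microsomes and 0.5 mg/mL NADPH (final concentrations).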
# [16] = biological target: 5-hydroxytryptamine receptor 2A (Homo sapiens) (UniProt P28223); assay: 5-hydroxytryptamine receptor 2A (HTR2A) small molecule antagonists, cell-based qHTS assay (AID 1963586); further: nearly all actives have a fitted effect of over 45% in size
# How it was run: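 Antagonist-mode intracellular calcium assay: DOI (4 nM) added after 5 min compound pre-incubation at room temperature to dye-loaded HTR2A-CHO cells. Fluorescence followed for 3 min, sampled every second.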
# [17] = biological target: 5-hydroxytryptamine receptor 2A (Homo sapiens) (UniProt P28223); assay: 5-hydroxytryptamine receptor 2A (HTR2A) small molecule agonists, cell-based qHTS assay (AID 1963587); further: nearly all actives have a fitted effect of over 30% in size
# How it was run: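 Kinetic calcium-flux fluorescence (2 min, 1 sec intervals) after compound addition in agonist mode. HTR2A-CHO cells were cultured 18 h, then dye-loaded 1 h at 37 C.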
# [18] = biological target: Muscarinic acetylcholine receptor M1 (Homo sapiens) (UniProt P11229); assay: Cholinergic receptor muscarinic 1 (CHRM1) small molecule antagonists, cell-based qHTS assay (AID 1963588); further: nearly all actives have a fitted effect of over 40% in size
# How it was run: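 CHRM1-CHO calcium-flux assay, antagonist mode. Cells were seeded 18 h, dye-loaded 1 h at 37 C and given compound for 5 min at RT, then acetylcholine was added at 50nM. FDSS fluorescence was read 3 min; 15 concentrations, three runs.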
# [19] = biological target: Muscarinic acetylcholine receptor M1 (Homo sapiens) (UniProt P11229); assay: Cholinergic receptor muscarinic 1 (CHRM1) small molecule agonists, cell-based qHTS assay (AID 1963589); further: nearly all actives have a fitted effect of over 35% in size
# How it was run: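 CHO cells stably expressing human CHRM1 were loaded with calcium dye for 1 h at 37 C, then compound was added in agonist mode. Intracellular calcium fluorescence was followed kinetically at 1 s intervals. Fifteen concentrations were tested in three independent runs.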
# [20] = biological target: Beta-2 adrenergic receptor (Homo sapiens) (UniProt P07550); assay: Adrenergic beta2 receptor (ADRB2) small molecule agonists, cell-based qHTS assay (AID 1963593);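 further: CHO cells stably overexpressing human ADRB2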
# How it was run: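 CHO cells stably over-expressing ADRB2 were plated overnight at 37C, then dosed with compounds plus a stimulation mix containing 100uM IBMX and 25uM Ro-20-1724 for 0.5hr at room temperature. cAMP was measured by HTRF competition, 1hr.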
# Sequence of Gonadotropin-releasing hormone receptor (Homo sapiens) (P30968 whole entry, looked up): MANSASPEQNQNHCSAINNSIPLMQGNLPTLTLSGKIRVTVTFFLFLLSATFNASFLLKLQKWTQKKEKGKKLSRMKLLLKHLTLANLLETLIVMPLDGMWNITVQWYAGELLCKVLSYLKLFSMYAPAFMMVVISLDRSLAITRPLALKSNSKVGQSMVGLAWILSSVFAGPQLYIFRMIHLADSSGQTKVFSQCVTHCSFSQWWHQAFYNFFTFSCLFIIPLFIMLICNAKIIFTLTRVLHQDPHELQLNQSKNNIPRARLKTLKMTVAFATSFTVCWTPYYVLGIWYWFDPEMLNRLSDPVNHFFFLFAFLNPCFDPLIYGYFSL
# Sequence of D(2) dopamine receptor (Homo sapiens) (P14416 whole entry, looked up): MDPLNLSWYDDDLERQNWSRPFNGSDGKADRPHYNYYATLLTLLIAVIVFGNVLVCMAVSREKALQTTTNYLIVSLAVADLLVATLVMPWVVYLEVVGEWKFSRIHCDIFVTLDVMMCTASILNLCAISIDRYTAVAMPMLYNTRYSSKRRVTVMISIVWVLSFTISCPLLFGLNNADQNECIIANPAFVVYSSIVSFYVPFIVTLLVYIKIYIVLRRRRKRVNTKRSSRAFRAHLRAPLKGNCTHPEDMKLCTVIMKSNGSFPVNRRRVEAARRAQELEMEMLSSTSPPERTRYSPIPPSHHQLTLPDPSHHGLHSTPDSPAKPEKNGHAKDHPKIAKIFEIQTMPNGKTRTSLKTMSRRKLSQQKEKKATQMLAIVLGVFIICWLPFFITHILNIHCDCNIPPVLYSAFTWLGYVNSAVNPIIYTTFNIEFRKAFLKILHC
# Sequence of 5-hydroxytryptamine receptor 2A (Homo sapiens) (P28223 whole entry, looked up): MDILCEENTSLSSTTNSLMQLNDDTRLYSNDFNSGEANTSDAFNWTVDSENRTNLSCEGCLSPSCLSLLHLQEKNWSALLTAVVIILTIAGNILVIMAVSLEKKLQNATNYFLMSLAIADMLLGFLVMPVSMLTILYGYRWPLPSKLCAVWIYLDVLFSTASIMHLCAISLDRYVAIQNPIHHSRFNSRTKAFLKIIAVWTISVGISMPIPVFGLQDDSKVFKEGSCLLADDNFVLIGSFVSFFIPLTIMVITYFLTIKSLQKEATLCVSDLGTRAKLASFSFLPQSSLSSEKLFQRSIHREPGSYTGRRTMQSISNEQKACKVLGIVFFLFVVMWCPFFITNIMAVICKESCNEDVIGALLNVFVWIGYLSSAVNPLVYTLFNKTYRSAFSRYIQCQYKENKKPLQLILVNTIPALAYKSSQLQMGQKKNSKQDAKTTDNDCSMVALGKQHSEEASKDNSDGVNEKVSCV
# Sequence of Muscarinic acetylcholine receptor M1 (Homo sapiens) (P11229 whole entry, looked up): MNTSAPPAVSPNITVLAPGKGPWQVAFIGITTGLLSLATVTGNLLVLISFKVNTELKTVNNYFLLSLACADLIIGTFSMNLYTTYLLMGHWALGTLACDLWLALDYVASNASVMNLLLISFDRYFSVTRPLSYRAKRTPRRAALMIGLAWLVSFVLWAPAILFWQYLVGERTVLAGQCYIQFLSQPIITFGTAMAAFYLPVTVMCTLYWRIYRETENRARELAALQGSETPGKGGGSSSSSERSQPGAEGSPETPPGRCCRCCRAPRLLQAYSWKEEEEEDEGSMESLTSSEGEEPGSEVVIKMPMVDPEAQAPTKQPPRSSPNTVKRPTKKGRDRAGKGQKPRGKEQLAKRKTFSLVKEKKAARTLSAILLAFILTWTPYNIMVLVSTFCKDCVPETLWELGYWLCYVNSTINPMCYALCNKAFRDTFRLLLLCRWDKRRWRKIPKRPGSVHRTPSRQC
# Sequence of KiSS-1 receptor (Homo sapiens) (Q969F8 whole entry, looked up): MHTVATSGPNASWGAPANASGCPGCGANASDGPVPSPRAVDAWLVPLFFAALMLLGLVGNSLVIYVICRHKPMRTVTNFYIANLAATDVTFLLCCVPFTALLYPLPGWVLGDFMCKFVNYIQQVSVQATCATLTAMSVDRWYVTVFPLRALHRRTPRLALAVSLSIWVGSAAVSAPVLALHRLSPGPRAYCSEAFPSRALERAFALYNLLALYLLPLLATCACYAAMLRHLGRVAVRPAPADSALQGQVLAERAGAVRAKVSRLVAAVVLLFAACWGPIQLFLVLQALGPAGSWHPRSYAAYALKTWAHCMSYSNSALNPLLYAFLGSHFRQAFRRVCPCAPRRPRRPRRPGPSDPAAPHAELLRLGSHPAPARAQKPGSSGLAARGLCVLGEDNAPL
# Sequence of Beta-2 adrenergic receptor (Homo sapiens) (P07550 whole entry, looked up): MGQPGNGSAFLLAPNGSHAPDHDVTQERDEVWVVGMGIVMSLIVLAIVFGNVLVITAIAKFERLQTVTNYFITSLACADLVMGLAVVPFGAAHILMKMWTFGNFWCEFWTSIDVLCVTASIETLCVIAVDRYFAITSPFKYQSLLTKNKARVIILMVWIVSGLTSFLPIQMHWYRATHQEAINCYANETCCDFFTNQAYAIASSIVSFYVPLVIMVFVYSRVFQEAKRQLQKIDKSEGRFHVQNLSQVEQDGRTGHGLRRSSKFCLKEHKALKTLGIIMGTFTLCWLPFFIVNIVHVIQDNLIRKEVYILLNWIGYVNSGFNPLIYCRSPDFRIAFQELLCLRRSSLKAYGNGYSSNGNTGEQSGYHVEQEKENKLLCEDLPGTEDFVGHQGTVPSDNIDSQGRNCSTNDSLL
smiles,measurement,setting,value
NNc1nncc2ccccc12,Potency,[1],30.6 µM (active)
same,"activity change, negative = cytotoxicity",[1],-11.5% [at 19 µM]
same,Potency,[2],inactive
same,Potency,[3],inactive
same,Potency,[4],inactive
same,Potency,[5],inactive
same,Potency,[6],32.4 µM (active)
same,"activity change, negative = cytotoxicity",[6],-0.157% [at 13.5 µM]
same,"activity change, negative = cytotoxicity",[7],0.405% [at 13.5 µM]
same,Potency,[8],inactive
same,Potency,[9],inactive
same,activation,[10],0.777% [at 19 µM]
same,Potency,[11],inactive
same,Potency,[12],inactive
same,Potency,[13],inactive
OCC1CC2CC1C1CCC(CO)C21 (stereo not given),Potency,[1],inactive
same,Potency,[14],inactive
same,Potency,[2],inactive
same,Potency,[3],inactive
same,Potency,[4],inactive
same,Potency,[15],inactive
same,Potency,[5],inactive
same,Potency,[6],inactive
same,Potency,[7],inactive
same,Potency,[8],inactive
same,Potency,[9],inactive
same,Potency,[16],inactive
same,Potency,[17],inactive
same,Potency,[18],inactive
same,Potency,[19],inactive
same,Potency,[10],inactive
same,Potency,[11],inactive
same,Potency,[12],inactive
same,Potency,[20],inactive
same,Potency,[13],inactive
Cc1cc(C)cc(N)c1,Potency,[1],inactive
same,Potency,[14],inactive
same,Potency,[2],inactive
same,Potency,[3],inactive
same,Potency,[4],inactive
same,Potency,[15],inactive
same,Potency,[5],inactive
same,Potency,[6],inactive
same,Potency,[7],inactive
same,Potency,[8],inactive
same,Potency,[9],inactive
same,Potency,[16],inactive
same,Potency,[17],inactive
same,Potency,[18],inactive
same,Potency,[19],inactive
same,Potency,[10],inactive
same,Potency,[11],inactive
same,Potency,[12],inactive
same,Potency,[20],inactive
same,Potency,[13],inactive
Nc1ccc2c(S(=O)(=O)O)cccc2c1S(=O)(=O)O,Potency,[1],inactive
same,Potency,[14],inactive
same,Potency,[2],inactive
same,Potency,[3],inactive
same,Potency,[4],inactive
same,Potency,[15],inactive
same,Potency,[5],inactive
same,Potency,[6],inactive
same,Potency,[7],inactive
same,Potency,[8],inactive
same,Potency,[9],inactive
same,Potency,[16],inactive
same,Potency,[17],inactive
same,Potency,[18],inactive
same,Potency,[19],inactive
same,Potency,[10],inactive
same,Potency,[11],inactive
same,Potency,[12],inactive
same,Potency,[20],inactive
same,Potency,[13],inactive
OCCCC1CCCCC1,Potency,[1],inactive
same,Potency,[14],inactive
same,Potency,[2],inactive
same,Potency,[3],inactive
same,Potency,[4],inactive
same,Potency,[15],inactive
same,Potency,[5],inactive
same,Potency,[6],inactive
same,Potency,[7],inactive
same,Potency,[8],inactive
same,Potency,[9],inactive
same,Potency,[16],inactive
same,Potency,[17],inactive
same,Potency,[18],inactive
same,Potency,[19],inactive
same,Potency,[10],inactive
same,Potency,[11],inactive
same,Potency,[12],inactive
same,Potency,[20],inactive
same,Potency,[13],inactive
CCC(=O)OC(C)(C)C1CC=C(C)CC1 (stereo not given),Potency,[1],inactive
same,Potency,[14],inactive
same,Potency,[2],inactive
same,Potency,[3],inactive
same,Potency,[4],inactive
same,Potency,[15],inactive
same,Potency,[5],inactive
same,Potency,[6],inactive
same,Potency,[7],inactive
same,Potency,[8],inactive
same,Potency,[9],inactive
same,Potency,[16],inactive
same,Potency,[17],inactive
same,Potency,[18],inactive
same,Potency,[19],inactive
same,Potency,[10],inactive
same,Potency,[11],inactive
same,Potency,[12],inactive
same,Potency,[20],inactive
same,Potency,[13],inactive
CC(=O)NCCO,Potency,[1],inactive
same,Potency,[14],inactive
same,Potency,[2],inactive
same,Potency,[3],inactive
same,Potency,[4],inactive
same,Potency,[15],inactive
same,Potency,[5],inactive
same,Potency,[6],inactive
same,Potency,[7],inactive
same,Potency,[8],inactive
same,Potency,[9],inactive
same,Potency,[16],inactive
same,Potency,[17],inactive
same,Potency,[18],inactive
same,Potency,[19],inactive
same,Potency,[10],inactive
same,Potency,[11],inactive
same,Potency,[12],inactive
same,Potency,[20],inactive
same,Potency,[13],inactive
